Screening data deposited in PubChem BioAssay by National Center for Advancing Translational Sciences (NCATS).
Coupling enz: inhibits coupling enzyme system, counter-screen for aldolase hits | coupling enzyme system counterscreen, AmpLite Red fluorescence | activity change, negative = inhibition, % at 58.2 µM, hits read low | hit rate 0.67% among 290,000; in the data active = activity change below about -30%
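Activity here indicates interference with the coupling reaction, not aldolase inhibition. Compounds at 57.5 uM final met coupling enzymes for 10 min at RT; substrate and AmpLite Red detection followed, with a 525/598 nm fluorescence read after 20 min.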
USP1 inh: inhibitors of human USP1/UAF1 deubiquitinase; Potency, µM (highest dose often 57.1 µM), inactives show at the highest dose activity change, negative = inhibition, most hits filed as inhibitors; recombinant USP1/UAF1, Ub-Rhodamine cleavage fluorescence; hit rate 0.23% among 390,000; O94782; AID 743255; note: potency is the fitted concentration of half-maximal effect; nearly all actives have a fitted effect of over 60% in size
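In this screen, compounds sit with the deubiquitinase complex (1nM) for 15 min at room temperature before Ub-Rho is added at 150nM final. Fluorescence rise is then followed for 6 reads every 60 seconds.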
Tau fibril ThT: inhibitors of human tau fibril formation, thioflavin T binding. P10636. recombinant tau K18 P301L, heparin-induced fibrillization, ThT fluorescence. Potency, µM (series often up to 57.4 µM), for inactives: top-dose activity, negative = inhibition, actives largely listed as inhibitors. hit rate 2.1% among 270,000; note: potency is the fitted concentration of half-maximal effect; nearly all actives have a fitted effect of over 55% in size
Target sequence (P10636 561-689 P618L limits assumed): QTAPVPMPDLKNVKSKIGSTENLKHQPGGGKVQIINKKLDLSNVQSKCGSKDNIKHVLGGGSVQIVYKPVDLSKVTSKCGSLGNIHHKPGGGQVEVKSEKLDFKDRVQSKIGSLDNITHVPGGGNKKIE
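K18 P301L tau (15 uM + 0.24 uM Alexa 594-tagged), heparin 20 uM, NaOAc pH 7, 6 h 37 C; ThT 30 uM, 1 h RT, ex 450/em 510 nm.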
Tau fibril FP: blocks human tau fibril formation measured by polarization; AID 1468; K18 P301L tau heparin fibrillization, Alexa594 FP, 6 h; hit rate 0.39% among 280,000; Potency, µM (highest dose often 57.7 µM), inactives show at the top dose activity, negative = inhibition, most hits filed as inhibitors; note: potency is the fitted concentration of half-maximal effect; nearly all actives have a fitted effect of over 55% in size
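Human K18 P301L fragment (15 uM unlabeled plus 0.24 uM Alexa 594-labeled) in 100 mM sodium acetate pH 7 with compound, aggregation induced by 20 uM heparin for 6 hr at 37 C. ThT (30 uM) added for 1 hr, then Alexa 594 FP read.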
Tau fluor cs: counter-screen for tau fibril formation inhibitors. Potency, µM (top dose mostly 57.7 µM), without a hit: at the top dose activity change, negative = decrease. AID 1463. tau K18 P301L (four-repeat tau fragment) Alexa594 fluorescence, heparin fibrillization. hit rate 0.93% among 280,000; note: potency is the fitted concentration of half-maximal effect; nearly all actives have a fitted effect of over 55% in size
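Human K18 P301L tau (15 uM unlabeled plus 0.24 uM Alexa 594-labeled, final) in 100 mM sodium acetate pH 7 was mixed with compound and 20 uM heparin and incubated 6 hr at 37 C.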
Starred values were filed as active, the others as inactive; ! = a repeat was not active; [ ] = another dose, or the depositor's remark. Only some compounds are listed: those with a hit (about 2.3% of all), similar ones and a draw of the others. Unless noted, calls come from the whole dose curve; as a rule, active = well fitted curve in the direction sought with a large enough effect; inconclusive = small, poorly fitted or top-dose-only effect, or another doubt; inactive = no such curve, though single readings can be large; an effect the other way counts as inactive or inconclusive. % is set by controls: 0 for no effect and ±100 for the full control effect.

`CCOc1ccc2nc3sc(C(=O)N4CCN(C)CC4)c(N)c3cc2c1` gave Coupling enz -2.1, USP1 inh -16.4%, Tau fibril ThT 12.6µM*, Tau fibril FP 9.5% and Tau fluor cs inconclusive.
COc1cccc(CNC(=O)c2sc3ncccc3c2-n2c(C)ccc2C)c1OC was read as USP1 inh -5.2%, Tau fibril ThT inconclusive, Tau fibril FP -4.1% and Tau fluor cs -8.4%.
COc1cccc(C(=O)c2cn(CC(=O)NCCc3ccccc3)c3nc(C)ccc3c2=O)c1 was read as USP1 inh 7.8%, Tau fibril ThT 7.5%, Tau fibril FP 0.7% and Tau fluor cs -1.9%.
`Cc1ccc(C)c(S(=O)(=O)c2nnn3c2nc(Nc2ccc(F)c(Cl)c2)c2sccc23)c1` gave USP1 inh -6.0%, Tau fibril ThT inconclusive, Tau fibril FP 14.1µM* and Tau fluor cs inconclusive.
`CCOC(=O)c1cc(S(=O)(=O)NCc2cccc(Cl)c2)[nH]n1` gave USP1 inh -23.4%, Tau fibril ThT -8.0%, Tau fibril FP -4.2% and Tau fluor cs -10.6%.
Screening Cc1ccnc(Nc2nc(-c3c(C)nc4sccn34)cs2)c1 returned Coupling enz -3.9, USP1 inh inconclusive, Tau fibril ThT 7.94µM*, Tau fibril FP 7.1% and Tau fluor cs 14.1µM*[quencher].
`Cc1ccc(Nc2nc(C)c(NC(=O)c3ccc(C)cc3)c(Nc3ccc(C)cc3)n2)cc1` gave USP1 inh -25.9%, Tau fibril ThT -20.6%, Tau fibril FP -5.5% and Tau fluor cs inconclusive.
COc1ccc(Nc2ncc3c(n2)CCN(Cc2ccc(Br)s2)C3)c(OC)c1 was read as USP1 inh -19.6%, Tau fibril ThT inconclusive, Tau fibril FP 14.4% and Tau fluor cs inconclusive.
`COCCCNc1nc2nonc2nc1N1CCN(C2CCCC2)CC1` gave Coupling enz 3.9, USP1 inh -21.1%, Tau fibril ThT 6.2%, Tau fibril FP 2.7% and Tau fluor cs 1.6%.
For CCC(=O)Nc1cccc2cccnc12 the results were Coupling enz -0.6, USP1 inh -18.3%, Tau fibril ThT -1.4%, Tau fibril FP 6.2% and Tau fluor cs 4.5%.
CN(/N=C/c1ccc(O)cc1O)c1nc(-c2ccccc2)cc(-c2ccccc2)n1 was read as Coupling enz -2.7, USP1 inh -16.7%, Tau fibril ThT inconclusive, Tau fibril FP inconclusive and Tau fluor cs 14.1µM*[quencher].
For CCOc1ccccc1NC(=O)CSc1nc2c([nH]c3ccccc32)c(=O)n1-c1ccccc1 the results were USP1 inh 9.3%, Tau fibril ThT -1.7%, Tau fibril FP -13.0% and Tau fluor cs inconclusive.
`Cc1ccc([N+](=O)[O-])cc1N=Nc1c(-c2ccc([N+](=O)[O-])cc2)[nH]n(C(N)=S)c1=O` gave Coupling enz -0.9, USP1 inh -22.8%, Tau fibril ThT inconclusive, Tau fibril FP 2.2% and Tau fluor cs inconclusive.
`Cc1ccc(N/C=C/c2onc(C)c2[N+](=O)[O-])cc1` gave Coupling enz 0.1, USP1 inh -9.6%, Tau fibril ThT 0.631µM*, Tau fibril FP 6.3% and Tau fluor cs -24.2%.
`CCOc1ccc(N(C)c2ccc(/C=C3/SC(=S)NC3=O)cc2)cc1` gave Coupling enz 1.0 and USP1 inh inconclusive.
CC1=CC(C)(C)Nc2ccc(OC(=O)CN3C(=O)c4cccc5cccc(c45)C3=O)cc21 was read as Coupling enz -53.9*, USP1 inh inconclusive, Tau fibril ThT 12.6µM*, Tau fibril FP inconclusive and Tau fluor cs inconclusive.
Screening CC(C)(C)NC(=O)c1oc2ccccc2c1NC(=O)c1ccc(F)cc1 returned USP1 inh -18.7%, Tau fibril ThT 2.2%, Tau fibril FP -18.9% and Tau fluor cs -20.9%.
For CCOc1ccc(NC(=O)c2cc3c(=O)n4cccc(C)c4nc3s2)cc1 the results were USP1 inh -3.3%, Tau fibril ThT inconclusive, Tau fibril FP -14.2% and Tau fluor cs -13.7%.
Cc1ccc(N2C(=O)CSC23C(=O)N(CC(=O)NCc2ccccc2)c2ccccc23)cc1C (configuration not stated) was read as USP1 inh -16.7%, Tau fibril ThT -8.1%, Tau fibril FP 7.4% and Tau fluor cs -15.5%.
Screening O=C(Nc1ccc(Cl)cc1Cl)c1cc(S(=O)(=O)NCc2ccc3c(c2)OCO3)ccc1F returned USP1 inh -19.0%, Tau fibril ThT 7.0%, Tau fibril FP -17.9% and Tau fluor cs -5.2%.
`COc1ccc2nc3ccccc3nc2c1N` gave Coupling enz -5.9, USP1 inh inconclusive, Tau fibril ThT 10µM*, Tau fibril FP inconclusive and Tau fluor cs inconclusive.
COC(=O)c1cc(-c2ccc(C)o2)nc2ccccc12 was read as Coupling enz -2.8, USP1 inh 0.0%, Tau fibril ThT -15.8%, Tau fibril FP 10.0% and Tau fluor cs 4.7%.
For CCCCCCCC/C=C\CCCCCCCC(=O)NCCc1ccc(O)c(O)c1 the results were Coupling enz -14.2, USP1 inh -23.4%, Tau fibril ThT inconclusive, Tau fibril FP inconclusive and Tau fluor cs 14.1µM*![quencher].
For O=[N+]([O-])c1ccc(Sc2cccc3cccnc23)c2cccnc12 the results were Coupling enz -33.9*, USP1 inh -18.0%, Tau fibril ThT inconclusive, Tau fibril FP -16.9% and Tau fluor cs -29.2%.
CN1C(=O)/C(=C/c2ccc(O)c([N+](=O)[O-])c2)N(C)C1=S was read as Coupling enz 10.1, USP1 inh -9.7%, Tau fibril ThT 4.47µM*, Tau fibril FP 1.2% and Tau fluor cs -19.3%.
For Cc1cc(C)c(Nc2cc(S(=O)(=O)O)c(N)c3c2C(=O)c2ccccc2C3=O)c(C)c1 the results were Coupling enz -3.8, USP1 inh inconclusive, Tau fibril ThT 7.94µM*, Tau fibril FP 20µM* and Tau fluor cs 7.08µM*[quencher].
`CCOc1cc(/C=N/NC(=O)CNc2cccc(C)c2)ccc1OC(=O)c1ccccc1` gave Coupling enz -0.3, USP1 inh -8.8%, Tau fibril ThT inconclusive, Tau fibril FP 10.3% and Tau fluor cs 14.1µM*[quencher].
For CCN(CC)S(=O)(=O)c1ccc(C(=O)NCCSc2c(-c3ccc(C)cc3)[nH]c3ccccc23)cc1 the results were USP1 inh -24.1%, Tau fibril ThT -3.9%, Tau fibril FP -0.9% and Tau fluor cs 3.16µM*[quencher].
For CCCCc1ccc(/C=C2\C(=O)c3ccccc3C(O)=C2C(=O)OCC)cc1 the results were Coupling enz -27.7, Tau fibril ThT 17.8µM*, Tau fibril FP inconclusive and Tau fluor cs inconclusive.
CC(=O)Nc1ccn(C2OC(C(COC(C)=O)NC(=O)C(CCCCNC(=O)OCc3ccccc3)NC(=O)OC(C)(C)C)C(OC(C)=O)C2OC(C)=O)c(=O)n1 (configuration not stated) was read as Coupling enz -4.9.
